Results: PubChem BioAssay (EPA / NIEHS)
Values joined by “and” are separate entries in the source; they are usually repeats but may differ in a detail not shown here. Equal entries are not always repeated. More than one record can exist for a structure, and the calls need not agree. Active and inactive are the calls of the source. The calls were made as follows: active = hit-call score of the fitted dose curve at least 0.9, where 1 is the maximum; inactive = score below 0.9.

Experiment: BSK_3C_uPAR: BioMAP Diversity Plus: 3C Assay for Urokinase-type plasminogen activator receptor (uPAR) Biomarker Activity (AID 2282998)
Details: BioMAP 3C HUVEC, uPAR biomarker ELISA; actives raise or lower the signal
Experimental: BSK_3C is a cell-based, multiplexed-readout assay that uses umbilical vein endothelium, a human vascular primary cell, with measurements taken at 24 hours after chemical dosing in a 96-well plate.BSK_3CAR is an assay component measured in the BSK_3C assay. It measures uPAR antibody related to regulation of gene expression using ELISA technology.Data from the assay component BSK_3CAR was analyzed into 1 assay endpoint. This assay endpoint, BSK_3CAR, was analyzed with bidirectional fitting relative to DMSO as the negative control and baseline of activity. Using a type of binding reporter, gain or loss-of-signal activity can be used to understand changes in the signaling as they relate to the gene PLAUR. Furthermore, this assay endpoint can be referred to as a primary readout, because this assay has produced multiple assay endpoints where this one serves a signaling function. To generalize the intended target to other relatable targets, this assay endpoint is annotated to the cytokine intended target family, where the subfamily is plasmogen activator.
The levels of cell surface (or secreted, indicated by the prefix "s") biomarker endpoints were measured by ELISA. Overt cytotoxicity to cells in confluent adherent cultures (all systems other than the BT system) was assessed by measuring total protein levels using sulforhodamine B (SRB) staining in parallel cultures at the time of biomarker measurements, indicated as SRB endpoints. For proliferation assays for adherent cell types, individual cell types are cultured at sub-confluence and relative cell numbers quantified by SRB staining at time points optimized for each system (48 h: 3C and CASM3C systems; 72 h: BT and HDF3CGF systems; 96 h: SAg system). SRB was performed by staining cells with 0.1% SRB after fixation with 10% TCA and reading wells at 560 nm.Viability and proliferation of PBMC (T cells) was quantified by Alamar Blue reduction for the SAg and BT systems. For PBMC viability (referred to as PBMC Cytotoxicity within the assay endpoint names), cells were plated (75,000/well in a 96-well plate) and then chemical samples added for 1 h before addition of activators, SEB and TSST-1 (20 ng/mL final concentration each). Cells were incubated for 90 h. Then, Alamar Blue (20 uL/well) (Invitrogen, Cat DAL1100) was added for 6 h, and the plates were read with a fluorescence microplate reader at 546/580 nm (excitation/emission). For PBMC proliferation, cells were plated and activated as above but incubated for only 16 h prior to addition of Alamar Blue. Plates were read after 6 h.

Compound | outcome | AC50
O=C(O)C(F)(F)C(F)(F)C(F)(F)C(F)(F)C(F)(F)C(F)(F)C(F)(F)C(F)(F)C(F)(F)C(F)(F)F | inactive | 31.9 µM (active) and 4.88 µM (active)
CCOP(=S)(OCC)SCSP(=S)(OCC)OCC | inactive | –
ClC1=C(Cl)[C@]2(Cl)[C@H]3[C@H]([C@H]4C=C[C@H]3C4)[C@@]1(Cl)C2(Cl)Cl | – | 3.97 µM (active)
CCC(C)(C)c1ccc(O)c(C(C)(C)CC)c1 | – | 8.8 µM (active)
Oc1ccc(-c2ccccc2)cc1 | inactive | –
Nc1ccc(-c2ccc(N)c(Cl)c2)cc1Cl | – | 6.24 µM (active)
C[C@]12CCC(=O)C[C@@H]1CC[C@@H]1[C@@H]2CC[C@]2(C)[C@@H](O)CC[C@@H]12 | – | 18.6 µM (active)
O=[N+]([O-])c1ccc(O)c([N+](=O)[O-])c1 | inactive | –
O=C(OC1CCCCC1)c1ccccc1C(=O)OC1CCCCC1 | – | 11.9 µM (active)
CC(C)CCCCCCOC(=O)c1ccccc1C(=O)OCCCCCCC(C)C | inactive | –
COc1cc(OC)nc(NC(=O)NS(=O)(=O)c2ncccc2C(=O)N(C)C)n1 | inactive | –
CCSC(C)CC1CC(=O)C(C(CC)=NOC/C=C/Cl)=C(O)C1 (stereo not given) | inactive | –
ClC(Cl)=C(Cl)C(Cl)=C(Cl)Cl | – | 32.4 µM (active)
O=c1[nH]c(=O)[nH]c(=O)[nH]1 | inactive | –
COC(=O)c1sccc1S(=O)(=O)NC(=O)Nc1nc(C)nc(OC)n1 | inactive | –
O=S(=O)(c1ccc(Cl)cc1)c1ccc(Cl)cc1 | inactive | –
CCNc1nc(NC(C)(C)C)nc(SC)n1 | inactive | –
NC(=S)Nc1ccccc1 | inactive | –
NC(=O)O | inactive | –
C=CC(=O)OCCCCCC(C)C | inactive | –

Compound | outcome | AC50
C(=NC1CCCCC1)=NC1CCCCC1 | – | 9.69 µM (active)
COP(=S)(OC)Oc1ccc(Sc2ccc(OP(=S)(OC)OC)cc2)cc1 | – | 20 µM (active)
CCOC(=O)/C=C(C)/C=C/C[C@@H](C)CCCC(C)C | – | 33.1 µM (active)
CCOP(=S)(OCC)Oc1ccc(S(C)=O)cc1 (stereo not given) | inactive | –
Oc1cccc2cccnc12 | inactive | –
CN(C)N=O | inactive | –
CCOP(=S)(OCC)Oc1nc(Cl)c(Cl)cc1Cl | – | 33.5 µM (active)
CC(=O)OC(c1ccccc1)C(Cl)(Cl)Cl (stereo not given) | inactive | –
COc1cc(-c2ccc(N)c(OC)c2)ccc1N | inactive | –
CC(C)(C)CC(C)(C)c1ccc(O)cc1 | – | 7.17 µM (active)
Oc1c(I)cc(I)cc1I | – | 10.5 µM (active)
CCC(=O)C(CC(C)N(C)C)(c1ccccc1)c1ccccc1 (stereo not given) | inactive | –
O=C(Nc1ccc2[nH]ccc2c1)c1cc2cc(F)ccc2n1Cc1cccc(F)c1 | – | 7.15 µM (active)
COC(=O)Cc1ccccc1 | inactive | –
ClC1(Cl)C2(Cl)C3(Cl)C4(Cl)C(Cl)(Cl)C5(Cl)C3(Cl)C1(Cl)C5(Cl)C24Cl (stereo not given) | inactive | –
CC(C)c1ccc(CO)cc1 | inactive | –
CCCCC(CC)CO[N+](=O)[O-] (stereo not given) | inactive | –
CC(C)(OO)c1ccccc1 | inactive | –
BrCCBr | inactive | –
